From PubChem BioAssay (NCATS)
Results filed as inconclusive are left out. Entries that show only a call come without a potency. Calls of active or inactive are those of the source. The call rests on the fitted dose curve. Peptide text beside a SMILES is read from it.

Key:
[1] = Cytotoxicity counterscreen for inhibitors of SARS-CoV-2 cell entry (AID 1645845); settings: outcome: dose series up to 57.1 µM unless noted; further: nearly all actives have a fitted effect of over 50% in size
Summary of the method: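 48 h compound treatment (after 1 h preincubation), HEK293-ACE2 cells, 37 C/5% CO2; ATP luminescence endpoint; normalized to cell wells and media blanks.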

[2] = Primary qHTS to identify inhibitors of SARS-CoV-2 cell entry (AID 1645846); settings: SARS-CoV-2 pseudovirus cell entry assay, luminescence; activity change, negative = inhibition: at 57.1 µM (top of the series) unless noted; further: nearly all actives have a fitted effect of over 45% in size
Summary of the method: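 Using luciferase-reporting pseudoviruses carrying Wuhan-Hu-1 spike, the screen tracks entry into stably ACE2-expressing cells over 48 hr. Activity is expressed relative to spike particles versus particles lacking any fusion protein.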
Potency means the concentration at half of the fitted maximal effect.

Structure (SMILES) | Potency [1] | activity change, negative = inhibition [2] [%] | Potency [2]
CC(C)S(=O)(=O)c1ccc2nccc(Nc3ccc4scnc4c3)c2c1 | inactive | -14.4 | –
Cc1cc(OCc2nnc(SC3CCCC3)n2-c2cccnc2)ccc1-c1ccc(S(C)(=O)=O)cc1 | inactive | -22.4 | –
COC(=O)/C=C/C(=O)OC | inactive | -4.67 | –
OCCn1cc(-c2ccc3c(c2)CC/C3=N\O)c(-c2ccncc2)n1 | inactive | – | inactive
CCCCOC(=O)NS(=O)(=O)c1sc(CC(C)C)cc1-c1ccc(Cn2ccnc2)cc1 | inactive | – | inactive
COc1cc2nc(-c3cc(F)ccc3O)nc(N[C@@H]3CNC[C@H]3C(C)(C)O)c2cc1OC | 3.98 µM (active) | – | 5.01 µM (active)
COc1ncc(Nc2ncc([C@H](C)N3CCN(S(C)(=O)=O)CC3)cc2-c2nc(C)nc(N)n2)cc1F | inactive | -47.8 | –
O=C(O)CC1CCC(c2ccc(-c3ccc(Nc4ccc(C(F)(F)F)nc4)cn3)cc2)CC1 (stereo not given) | inactive | -24.6 | –
Nc1ncnc2c1ncn2[C@@H]1O[C@H](CO)C[C@H]1O | inactive | -13 | –
Cc1cc(O)c(-c2ccc([C@@H](C)CN)cc2)c2c1[nH]c(=O)c1sccc12 | inactive | -4.37 | –
CCOCOC[C@H](C[C@H](C)C(=O)NO)NC(=O)c1ccc(Oc2ccccc2)cc1 | inactive | -23.9 | –
NC1=N[C@@]2(c3cc(NC(=O)c4ccc(F)cn4)ccc3F)COC[C@H]2CS1 | inactive | -18.7 | –
Cc1nc(NC(=O)N2CCC[C@H]2C(N)=O)sc1-c1csc(C(C)(C)C)n1 | inactive | – | inactive
C[C@H](Nc1nc(N[C@H](C)C(F)(F)F)nc(-c2cccc(Cl)n2)n1)C(F)(F)F | inactive | -8.78 | –
Cc1nnc(C(C)C)n1C1CC2CCC(C1)N2CCC(NC(=O)C1CCC(F)(F)CC1)c1ccccc1 (stereo not given) | inactive | -24.8 | –
COc1cc(-c2cn(C)c(=O)c3cnccc23)c(OC)cc1CN(C)C | inactive | -18.5 | –
C[C@H]1O[C@H](O[C@H]2[C@H](O)[C@@H](O)[C@@H](O[C@H]3[C@H](O)[C@@H](O)C(O)O[C@@H]3CO)O[C@@H]2CO)[C@H](O)[C@@H](O)[C@@H]1N[C@H]1C=C(CO)[C@@H](O)[C@H](O)[C@H]1O (stereo not given in full) | inactive | -16.5 | –
O=C(NCCCNC(=O)c1ccc[nH]c1=O)c1cc(-c2ccccc2)on1 | inactive | – | inactive
CCc1c(C(=O)NNC(=O)[C@@H](O)c2cc(F)cc(F)c2)ccc(O)c1C | inactive | -19.8 | –
O=C(/C=C\n1cnc(-c2cc(C(F)(F)F)cc(C(F)(F)F)c2)n1)NNc1ccccn1 | 2.51 µM (active) | – | 3.16 µM (active)
CC1(C)[C@@H](O)CC[C@]2(C)[C@H]3C(=O)C=C4[C@@H]5C[C@@](C)(C(=O)O)CC[C@]5(C)CC[C@@]4(C)[C@]3(C)CC[C@@H]12 | inactive | – | inactive
CC(/C=C/[C@@H]1C[C@]1(C)c1ccc2c(c1)C(C)(C)CCC2(C)C)=C\C(=O)O | inactive | -10.9 | –
O=C(c1ccc(NS(=O)(=O)c2cccc3cccnc23)cc1)N1CCN(CC2CC2)CC1 | inactive | -15.9 | –
Cn1cc(-c2ccc3c(c2)CCN3C(=O)Cc2cccc(C(F)(F)F)c2)c2c(N)ncnc21 | inactive | 3.56 | –
CC1=C2[N-][C@H]([C@H](CC(N)=O)[C@@]2(C)CCC(=O)NC[C@@H](C)OP(=O)([O-])O[C@H]2[C@@H](O)[C@@H](n3cnc4cc(C)c(C)cc43)O[C@@H]2CO)[C@]2(C)N=C(C(C)=C3N=C(C=C4N=C1[C@@H](CCC(N)=O)C4(C)C)[C@@H](CCC(N)=O)[C@]3(C)CC(N)=O)[C@@H](CCC(N)=O)[C@]2(C)CC(N)=O.O.[Co+2] | inactive | -20.3 | –
CC(C)N(CCCNC(=O)Nc1ccc(C(C)(C)C)cc1)C[C@H]1O[C@@H](n2cc(Br)c3c(N)ncnc32)[C@H](O)[C@@H]1O | 31.6 µM (active) | – | 35.5 µM (active)
COc1ccc(-c2cc(C(O)C3CCCCN3)c3ccccc3n2)cc1 (stereo not given) | 14.1 µM (active) | – | 12.6 µM (active)
CC(C)(O)CC[C@@H](O)[C@](C)(O)[C@H]1CC[C@@]2(O)C3=CC(=O)[C@@H]4C[C@@H](O)[C@@H](O)C[C@]4(C)[C@H]3CC[C@]12C | inactive | -22.8 | –
CC(=O)N1CCC[C@H]1C(=O)N[C@@H](Cc1cnc[nH]1)C(=O)N[C@@H](CO)C(=O)N[C@@H](CS)C(=O)N[C@@H](CC(N)=O)C(N)=O (Ac-PHSCN-NH2) | inactive | -1.41 | –
CN[C@@H](C)C(=O)N[C@@H]1C(=O)N(Cc2c(C)ccc3ccccc23)c2ccc(C#N)cc2N(C(C)=O)[C@H]1C | inactive | – | inactive
